Among the data in PMC7862700, “An all-to-all approach to the identification of sequence-specific readers for epigenetic DNA modifications on cytosine” are binding signal values, retold here.

Assay in all cases: DAPPL (digital affinity profiling via proximity ligation, sequencing); 10 mM Tris-HCl pH 7.5, 50 mM NaCl, 1 mM DTT, 4% glycerol, room temperature, 30 min; GST-TFs on glutathione beads, 16-mer random dsDNA library, 0.1% formaldehyde crosslink after washing; high values mean tight binding
Details in all cases: protein: recombinant; tags: N-terminal GST; dsDNA, one strand shown

The target of one assay is T1, FLI1 (Homo sapiens, UniProt Q01543 1-452).
T1 sequence: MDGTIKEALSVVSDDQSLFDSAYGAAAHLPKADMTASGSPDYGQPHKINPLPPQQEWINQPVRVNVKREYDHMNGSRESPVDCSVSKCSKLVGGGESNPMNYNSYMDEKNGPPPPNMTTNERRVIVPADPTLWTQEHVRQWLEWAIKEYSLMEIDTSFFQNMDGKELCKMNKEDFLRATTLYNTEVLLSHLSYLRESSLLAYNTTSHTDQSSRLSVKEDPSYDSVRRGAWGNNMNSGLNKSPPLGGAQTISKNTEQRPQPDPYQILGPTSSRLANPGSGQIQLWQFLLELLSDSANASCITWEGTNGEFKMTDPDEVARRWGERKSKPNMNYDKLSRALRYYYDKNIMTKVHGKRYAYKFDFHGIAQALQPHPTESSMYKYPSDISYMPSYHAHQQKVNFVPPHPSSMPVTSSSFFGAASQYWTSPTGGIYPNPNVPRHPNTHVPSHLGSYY
The procedure, abridged: (§1)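 Sequencing on an Illumina NextSeq500 followed washing, crosslinking with 0.1% formaldehyde, proximity ligation (BsaI/T4 ligase, 1 h, 37 °C) and PCR amplification of pools that had been incubated for 30 min at room temperature with 200 nmole of a random double-stranded 16-mer DNA library in Tris/NaCl/DTT/glycerol buffer. Each pool held DNA-barcoded human transcription factors, expressed in yeast as GST fusions and captured on glutathione beads, plus a tag-only sample. Binding signal is a hexamer's read frequency for a factor divided by its frequency in the tag-only sample.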

The target in another assay is T2, ELK1 (Homo sapiens, UniProt P19419 1-428).
T2 sequence: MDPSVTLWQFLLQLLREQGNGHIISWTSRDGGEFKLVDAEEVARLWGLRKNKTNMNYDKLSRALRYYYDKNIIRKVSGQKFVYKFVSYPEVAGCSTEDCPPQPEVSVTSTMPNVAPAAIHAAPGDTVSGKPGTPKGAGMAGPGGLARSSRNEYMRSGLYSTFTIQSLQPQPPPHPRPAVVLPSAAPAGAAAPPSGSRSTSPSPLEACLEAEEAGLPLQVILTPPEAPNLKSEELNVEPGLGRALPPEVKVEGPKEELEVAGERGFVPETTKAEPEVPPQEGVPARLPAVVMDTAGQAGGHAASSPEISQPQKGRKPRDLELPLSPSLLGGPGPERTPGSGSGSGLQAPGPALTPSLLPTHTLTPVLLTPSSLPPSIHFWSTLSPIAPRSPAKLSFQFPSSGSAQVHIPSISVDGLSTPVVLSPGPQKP
The procedure, abridged:
as §1

Another assay has as its target T3, GABPA (Homo sapiens, UniProt Q06546 1-454).
T3 sequence: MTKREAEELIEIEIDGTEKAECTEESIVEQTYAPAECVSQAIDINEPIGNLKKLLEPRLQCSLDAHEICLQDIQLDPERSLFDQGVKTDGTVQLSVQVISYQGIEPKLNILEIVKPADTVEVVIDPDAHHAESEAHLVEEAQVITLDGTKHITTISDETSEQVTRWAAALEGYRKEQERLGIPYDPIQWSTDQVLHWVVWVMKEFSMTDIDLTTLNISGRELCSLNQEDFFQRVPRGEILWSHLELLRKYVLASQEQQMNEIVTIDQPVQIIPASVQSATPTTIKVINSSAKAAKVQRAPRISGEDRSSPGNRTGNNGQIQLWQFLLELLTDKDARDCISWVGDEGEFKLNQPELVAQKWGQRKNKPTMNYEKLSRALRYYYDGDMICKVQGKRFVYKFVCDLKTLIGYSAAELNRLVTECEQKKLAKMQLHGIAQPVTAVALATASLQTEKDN
The procedure, abridged: as §1

A further assay has as its target ELF1 (Homo sapiens, UniProt P32519 1-619). In outline: as §1
Another assay has as its target T4, EHF (Homo sapiens, UniProt Q9NZC4 1-300).
T4 sequence: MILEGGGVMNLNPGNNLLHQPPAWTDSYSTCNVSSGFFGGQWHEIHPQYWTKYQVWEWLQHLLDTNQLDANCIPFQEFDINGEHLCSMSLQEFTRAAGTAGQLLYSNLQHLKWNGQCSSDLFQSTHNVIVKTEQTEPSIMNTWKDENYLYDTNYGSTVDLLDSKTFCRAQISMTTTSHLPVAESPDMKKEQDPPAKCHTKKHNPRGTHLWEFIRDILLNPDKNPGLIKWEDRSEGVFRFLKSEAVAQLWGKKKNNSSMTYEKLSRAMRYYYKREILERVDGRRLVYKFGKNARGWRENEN
The procedure, abridged: as §1

The target of another assay is SPIB (Homo sapiens, UniProt Q01892 1-262). In outline:
as §1

The next assay concerns the target T5, ELK3 (Homo sapiens, UniProt P41970 1-407).
T5 sequence: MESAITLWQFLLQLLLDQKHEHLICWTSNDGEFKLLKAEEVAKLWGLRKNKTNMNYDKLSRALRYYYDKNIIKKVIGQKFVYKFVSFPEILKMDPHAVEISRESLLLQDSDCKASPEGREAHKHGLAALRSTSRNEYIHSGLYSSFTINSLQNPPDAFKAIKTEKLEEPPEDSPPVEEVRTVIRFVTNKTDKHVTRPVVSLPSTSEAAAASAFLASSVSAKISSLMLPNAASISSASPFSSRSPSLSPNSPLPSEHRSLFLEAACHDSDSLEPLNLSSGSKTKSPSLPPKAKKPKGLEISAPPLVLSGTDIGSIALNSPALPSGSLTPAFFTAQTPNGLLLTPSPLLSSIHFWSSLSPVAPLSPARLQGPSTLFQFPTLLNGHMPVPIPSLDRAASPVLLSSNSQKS
In outline:
as §1

A further assay addresses T6, FEV (Homo sapiens, UniProt Q99581 1-238).
T6 sequence: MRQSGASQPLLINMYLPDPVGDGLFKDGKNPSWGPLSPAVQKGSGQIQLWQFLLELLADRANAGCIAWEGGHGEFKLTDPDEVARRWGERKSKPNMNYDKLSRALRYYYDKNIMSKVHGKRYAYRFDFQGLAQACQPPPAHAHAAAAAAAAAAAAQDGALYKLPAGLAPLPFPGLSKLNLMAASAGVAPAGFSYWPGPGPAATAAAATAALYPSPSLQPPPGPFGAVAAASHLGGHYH
In outline: as §1

Another assay addresses ETV5 (Homo sapiens, UniProt P41161 1-510). The procedure, abridged: as §1
A further assay concerns the target T7, SPIC (Homo sapiens, UniProt Q8N5J4 1-248).
T7 sequence: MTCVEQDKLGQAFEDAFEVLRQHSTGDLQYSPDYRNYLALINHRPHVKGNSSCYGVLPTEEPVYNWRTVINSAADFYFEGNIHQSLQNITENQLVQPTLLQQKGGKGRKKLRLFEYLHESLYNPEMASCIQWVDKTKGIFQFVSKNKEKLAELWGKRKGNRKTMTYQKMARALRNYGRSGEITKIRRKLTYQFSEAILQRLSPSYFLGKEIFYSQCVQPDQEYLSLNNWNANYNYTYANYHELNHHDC
In outline: as §1

Another assay deals with ELF4 (Homo sapiens, UniProt Q99607 1-663). The procedure, abridged: as §1
ELF4, sequence (Q99607 whole entry): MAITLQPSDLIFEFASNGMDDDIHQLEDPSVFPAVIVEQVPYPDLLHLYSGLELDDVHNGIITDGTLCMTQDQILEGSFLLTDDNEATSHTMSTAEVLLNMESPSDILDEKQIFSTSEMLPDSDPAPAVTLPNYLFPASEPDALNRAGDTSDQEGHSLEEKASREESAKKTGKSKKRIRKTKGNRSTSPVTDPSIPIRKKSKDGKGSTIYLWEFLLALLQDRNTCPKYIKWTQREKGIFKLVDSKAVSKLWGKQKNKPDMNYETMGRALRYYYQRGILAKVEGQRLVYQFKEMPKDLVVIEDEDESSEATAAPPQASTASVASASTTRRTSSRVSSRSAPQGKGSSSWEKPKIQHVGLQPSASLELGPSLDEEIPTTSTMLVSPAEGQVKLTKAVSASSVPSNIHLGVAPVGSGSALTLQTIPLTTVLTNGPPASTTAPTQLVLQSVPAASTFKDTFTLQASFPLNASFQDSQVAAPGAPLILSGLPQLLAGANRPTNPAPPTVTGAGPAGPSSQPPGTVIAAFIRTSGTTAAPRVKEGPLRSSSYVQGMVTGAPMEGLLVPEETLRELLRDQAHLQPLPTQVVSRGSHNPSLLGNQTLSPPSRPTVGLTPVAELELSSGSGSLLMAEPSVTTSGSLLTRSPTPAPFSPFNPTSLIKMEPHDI
In another assay the target is T8, ELK4 (Homo sapiens, UniProt P28324-2 1-405).
T8 sequence: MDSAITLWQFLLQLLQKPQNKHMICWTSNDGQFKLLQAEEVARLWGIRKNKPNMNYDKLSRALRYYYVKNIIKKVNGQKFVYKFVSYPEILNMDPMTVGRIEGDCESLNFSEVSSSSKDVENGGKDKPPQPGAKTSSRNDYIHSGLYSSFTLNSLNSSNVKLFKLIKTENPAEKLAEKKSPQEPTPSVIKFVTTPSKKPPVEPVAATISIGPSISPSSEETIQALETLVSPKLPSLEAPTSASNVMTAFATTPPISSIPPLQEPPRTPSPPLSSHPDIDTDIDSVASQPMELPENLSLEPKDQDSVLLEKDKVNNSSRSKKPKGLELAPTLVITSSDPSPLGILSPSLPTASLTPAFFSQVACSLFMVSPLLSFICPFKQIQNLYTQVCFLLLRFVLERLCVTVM
The procedure, abridged:
as §1

Another assay concerns the target T9, ETV2 (Homo sapiens, UniProt O00321 1-342).
T9 sequence: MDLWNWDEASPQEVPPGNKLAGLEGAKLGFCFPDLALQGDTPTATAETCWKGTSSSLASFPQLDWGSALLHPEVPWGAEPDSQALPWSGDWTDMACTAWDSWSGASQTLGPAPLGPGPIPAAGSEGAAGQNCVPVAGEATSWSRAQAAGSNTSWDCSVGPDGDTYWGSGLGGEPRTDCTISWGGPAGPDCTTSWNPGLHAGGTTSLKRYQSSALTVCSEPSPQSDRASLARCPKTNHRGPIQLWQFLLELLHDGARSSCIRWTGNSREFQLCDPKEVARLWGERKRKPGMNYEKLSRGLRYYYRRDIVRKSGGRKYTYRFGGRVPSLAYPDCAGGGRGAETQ
The procedure, abridged:
as §1

The next assay has as its target T10, ELF3 (Homo sapiens, UniProt P78545 1-371).
T10 sequence: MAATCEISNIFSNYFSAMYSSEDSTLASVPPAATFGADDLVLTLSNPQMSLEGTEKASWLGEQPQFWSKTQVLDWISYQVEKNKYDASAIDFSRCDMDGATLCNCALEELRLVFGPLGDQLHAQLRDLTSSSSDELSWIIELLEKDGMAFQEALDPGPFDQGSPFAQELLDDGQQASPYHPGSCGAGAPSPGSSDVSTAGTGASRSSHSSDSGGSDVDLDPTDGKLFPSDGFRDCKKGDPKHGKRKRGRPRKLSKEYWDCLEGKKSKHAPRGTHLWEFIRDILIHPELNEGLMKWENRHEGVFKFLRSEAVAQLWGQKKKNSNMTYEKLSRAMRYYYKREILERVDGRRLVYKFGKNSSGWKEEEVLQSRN
The procedure, abridged: as §1

For a further assay, the target named is ETV1 (Homo sapiens, UniProt P50549 1-477). The procedure, abridged: as §1
ETV1, sequence (P50549 whole entry): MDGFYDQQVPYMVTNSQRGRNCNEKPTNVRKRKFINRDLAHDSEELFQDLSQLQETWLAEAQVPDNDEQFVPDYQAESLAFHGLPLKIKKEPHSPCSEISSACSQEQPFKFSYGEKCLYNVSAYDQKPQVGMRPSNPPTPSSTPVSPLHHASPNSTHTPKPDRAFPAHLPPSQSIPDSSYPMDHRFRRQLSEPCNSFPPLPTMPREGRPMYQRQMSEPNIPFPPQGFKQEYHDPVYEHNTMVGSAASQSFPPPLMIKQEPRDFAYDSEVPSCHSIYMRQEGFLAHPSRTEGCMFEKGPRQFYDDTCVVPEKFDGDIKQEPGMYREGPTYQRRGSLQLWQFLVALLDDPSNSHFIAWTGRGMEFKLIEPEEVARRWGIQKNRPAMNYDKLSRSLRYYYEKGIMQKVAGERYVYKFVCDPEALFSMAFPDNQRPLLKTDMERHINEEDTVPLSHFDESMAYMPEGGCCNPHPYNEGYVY
In a further assay the target is SPI1 (Homo sapiens, UniProt P17947 1-270). The procedure, abridged:
as §1

SPIB, sequence (Q01892 whole entry): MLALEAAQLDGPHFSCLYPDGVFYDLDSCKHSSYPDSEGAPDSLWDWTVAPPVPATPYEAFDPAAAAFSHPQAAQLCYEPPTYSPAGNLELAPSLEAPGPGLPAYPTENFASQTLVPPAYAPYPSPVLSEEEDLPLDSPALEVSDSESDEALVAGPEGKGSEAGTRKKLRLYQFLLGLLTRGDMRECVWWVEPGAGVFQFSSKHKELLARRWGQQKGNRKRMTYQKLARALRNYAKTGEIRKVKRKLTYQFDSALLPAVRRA
ELF1, sequence (P32519 whole entry): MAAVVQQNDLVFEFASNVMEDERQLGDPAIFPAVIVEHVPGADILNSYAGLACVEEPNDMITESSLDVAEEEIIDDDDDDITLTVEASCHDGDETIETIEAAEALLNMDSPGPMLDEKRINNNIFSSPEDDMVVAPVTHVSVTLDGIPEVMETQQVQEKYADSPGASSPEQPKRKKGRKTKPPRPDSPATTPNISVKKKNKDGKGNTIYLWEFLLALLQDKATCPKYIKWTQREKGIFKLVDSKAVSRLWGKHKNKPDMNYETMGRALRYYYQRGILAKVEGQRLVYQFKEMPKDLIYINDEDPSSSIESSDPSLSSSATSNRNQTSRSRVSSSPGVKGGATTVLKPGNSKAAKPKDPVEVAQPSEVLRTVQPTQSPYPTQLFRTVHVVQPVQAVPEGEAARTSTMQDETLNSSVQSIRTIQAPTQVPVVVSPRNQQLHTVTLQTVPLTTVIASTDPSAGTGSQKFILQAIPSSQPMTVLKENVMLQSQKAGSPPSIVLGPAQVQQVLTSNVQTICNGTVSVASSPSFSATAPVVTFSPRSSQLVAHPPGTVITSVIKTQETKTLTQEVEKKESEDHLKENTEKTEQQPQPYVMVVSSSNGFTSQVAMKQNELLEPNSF
ETV5, sequence (P41161 whole entry): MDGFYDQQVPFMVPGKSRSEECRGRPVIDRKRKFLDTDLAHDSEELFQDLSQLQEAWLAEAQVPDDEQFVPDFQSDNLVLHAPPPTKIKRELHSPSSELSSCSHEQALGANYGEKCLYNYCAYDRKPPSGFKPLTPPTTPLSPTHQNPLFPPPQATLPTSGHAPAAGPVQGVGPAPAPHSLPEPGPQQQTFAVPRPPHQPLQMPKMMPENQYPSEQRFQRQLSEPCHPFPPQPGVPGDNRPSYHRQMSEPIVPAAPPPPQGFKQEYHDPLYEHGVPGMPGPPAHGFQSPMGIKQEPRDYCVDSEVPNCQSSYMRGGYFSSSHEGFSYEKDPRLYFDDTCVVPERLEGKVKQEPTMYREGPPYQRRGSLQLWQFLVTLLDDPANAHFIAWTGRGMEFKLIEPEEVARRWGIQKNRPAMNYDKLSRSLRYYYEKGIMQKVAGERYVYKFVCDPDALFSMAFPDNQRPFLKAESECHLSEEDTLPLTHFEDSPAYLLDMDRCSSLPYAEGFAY

TCACAG: the binding signal in the assay with FLI1 was 1.09 fold enrichment (6-mer frequency, TF over GST control); with ELK1, 1.15 fold enrichment (6-mer frequency, TF over GST control); with GABPA it was 1.1 fold enrichment (6-mer frequency, TF over GST control); in the assay with ELF1, 1.06 fold enrichment (6-mer frequency, TF over GST control); with EHF, 1.02 fold enrichment (6-mer frequency, TF over GST control); in the assay with SPIB it was 1.09 fold enrichment (6-mer frequency, TF over GST control). Moreover, the binding signal with ELK3 was 1.01 fold enrichment (6-mer frequency, TF over GST control); with FEV, 1.09 fold enrichment (6-mer frequency, TF over GST control); with ETV5 it was 1.07 fold enrichment (6-mer frequency, TF over GST control); in the assay with SPIC, 1.04 fold enrichment (6-mer frequency, TF over GST control); with ELF4, 1.17 fold enrichment (6-mer frequency, TF over GST control); in the assay with ELK4, 1.04 fold enrichment (6-mer frequency, TF over GST control). In addition, the binding signal is 1.28 fold enrichment (6-mer frequency, TF over GST control) with ETV2; 1.13 fold enrichment (6-mer frequency, TF over GST control) with ELF3; 1.05 fold enrichment (6-mer frequency, TF over GST control) with ETV1.

As for CGCCAA, the binding signal is 1.03 fold enrichment (6-mer frequency, TF over GST control) in the assay with FLI1; 1.02 fold enrichment (6-mer frequency, TF over GST control) in the assay with ELK1; 1.03 fold enrichment (6-mer frequency, TF over GST control) with GABPA; 1.08 fold enrichment (6-mer frequency, TF over GST control) with ELF1; 1.04 fold enrichment (6-mer frequency, TF over GST control) with EHF; 1.04 fold enrichment (6-mer frequency, TF over GST control) with SPI1. The binding signal with SPIB was 1.02 fold enrichment (6-mer frequency, TF over GST control); in the assay with ELK3, 1.06 fold enrichment (6-mer frequency, TF over GST control); in the assay with FEV it was 1.05 fold enrichment (6-mer frequency, TF over GST control); in the assay with ETV5, 1.02 fold enrichment (6-mer frequency, TF over GST control); with SPIC it was 1.11 fold enrichment (6-mer frequency, TF over GST control); in the assay with ELF4, 1.09 fold enrichment (6-mer frequency, TF over GST control). Also, the binding signal with ELK4 is 1.04 fold enrichment (6-mer frequency, TF over GST control); in the assay with ETV2, 1.03 fold enrichment (6-mer frequency, TF over GST control); in the assay with ELF3, 1.12 fold enrichment (6-mer frequency, TF over GST control).
